Several values for one entry are separate records, joined by “and”; a condition that tells them apart may be missing. Equal values may be shown once. Some compounds were tested as several samples or in several runs, with calls that do not always agree. Activity calls are given as the source filed them. Unless noted, calls come from the whole dose curve; as a rule, active = well fitted curve in the direction sought with a large enough effect in the repeat runs; inconclusive = weak or mixed curves; inactive = no such curve, though single readings can be large; an effect the other way counts as inactive or inconclusive.
Legend:
[1] = qHTS assay to identify small molecule antagonists of the thyroid receptor (TR) signaling pathway - cell viability counter screen (AID 743064); note: nearly all actives have a fitted effect of over 50% in size; note: potency is the fitted concentration of half-maximal effect
In short: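 Compounds were tested on GH3.TRE-Luc cells in the presence of T3 at 1 nM final. Following 23.5 h at 37 °C, cell viability was quantified by CellTiter-Fluor.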

[2] = qHTS assay to identify small molecule antagonists of the thyroid receptor (TR) signaling pathway (AID 743065); note: nearly all actives have a fitted effect of over 55% in size; note: potency is the fitted concentration of half-maximal effect
In short: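 Antagonism measured as loss of luciferase signal in GH3 cells stably carrying a TRE-luciferase reporter, co-treated with compound and T3 (1 nM final) for 23.5 h at 37 C. Viability was read in the same well by CellTiter-Fluor.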

[3] = tested on: thyroid hormone receptor (rat, GH3 cells); assay: qHTS assay to identify small molecule agonists of the thyroid receptor (TR) signaling pathway (AID 743066; calls by dose curve)
[4] = qHTS assay to identify small molecule antagonists of the estrogen receptor alpha (ER-alpha) signaling pathway - cell viability counter screen (AID 743074; calls by dose curve; note: nearly all actives have a fitted effect of over 45% in size; note: potency is the fitted concentration of half-maximal effect)
[5] = qHTS assay to identify small molecule antagonists of the estrogen receptor alpha (ER-alpha) signaling pathway using the BG1 cell line - cell viability counter screen (AID 743081);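 note: compound given together with 17beta-estradiol as the ER stimulus; nearly all actives have a fitted effect of over 45% in size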; note: potency is the fitted concentration of half-maximal effect
Aromatase (Homo sapiens) = Aromatase (Homo sapiens) (UniProt P11511); assay: qHTS assay to identify aromatase inhibitors (AID 743083); note: nearly all actives have a fitted effect of over 55% in size; note: potency is the fitted concentration of half-maximal effect
Sequence of Aromatase (Homo sapiens) (P11511 whole entry, looked up): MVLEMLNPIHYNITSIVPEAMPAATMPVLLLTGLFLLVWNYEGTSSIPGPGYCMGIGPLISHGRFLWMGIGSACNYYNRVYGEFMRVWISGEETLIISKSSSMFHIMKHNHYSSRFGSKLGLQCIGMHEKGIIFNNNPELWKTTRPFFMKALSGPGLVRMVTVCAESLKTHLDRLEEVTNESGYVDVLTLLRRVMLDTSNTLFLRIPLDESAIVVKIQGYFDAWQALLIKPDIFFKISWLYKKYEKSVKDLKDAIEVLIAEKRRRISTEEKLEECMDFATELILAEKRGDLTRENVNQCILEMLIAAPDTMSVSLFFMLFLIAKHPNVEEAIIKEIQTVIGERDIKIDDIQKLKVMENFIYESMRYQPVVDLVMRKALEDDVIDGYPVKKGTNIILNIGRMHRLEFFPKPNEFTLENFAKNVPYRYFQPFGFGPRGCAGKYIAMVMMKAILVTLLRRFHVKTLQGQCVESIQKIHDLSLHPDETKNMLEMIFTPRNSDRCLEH

[6] = biological target: Estrogen receptor (Homo sapiens) (UniProt P03372); assay: qHTS assay to identify small molecule agonists of the estrogen receptor alpha (ER-alpha) signaling pathway (AID 743075; calls by dose curve; note: potency is the fitted concentration of half-maximal effect)
Sequence of Estrogen receptor (Homo sapiens) (P03372 whole entry, looked up): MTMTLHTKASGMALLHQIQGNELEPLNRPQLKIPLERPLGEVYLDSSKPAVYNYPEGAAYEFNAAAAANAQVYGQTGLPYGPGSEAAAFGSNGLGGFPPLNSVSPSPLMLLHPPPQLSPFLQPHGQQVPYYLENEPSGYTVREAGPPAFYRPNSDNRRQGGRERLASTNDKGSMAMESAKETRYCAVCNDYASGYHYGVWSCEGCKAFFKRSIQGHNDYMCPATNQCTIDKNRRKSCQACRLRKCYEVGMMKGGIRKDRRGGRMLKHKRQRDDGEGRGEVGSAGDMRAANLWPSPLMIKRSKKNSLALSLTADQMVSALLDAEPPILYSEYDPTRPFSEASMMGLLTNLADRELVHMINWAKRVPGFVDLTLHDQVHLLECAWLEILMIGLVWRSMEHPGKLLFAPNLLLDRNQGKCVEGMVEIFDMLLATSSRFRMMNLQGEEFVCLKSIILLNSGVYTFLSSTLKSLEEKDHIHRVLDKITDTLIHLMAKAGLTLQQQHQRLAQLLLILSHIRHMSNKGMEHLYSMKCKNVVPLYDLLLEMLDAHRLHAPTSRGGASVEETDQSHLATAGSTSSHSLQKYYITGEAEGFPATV

[7] = biological target: Estrogen receptor (Homo sapiens) (UniProt P03372); assay: qHTS assay to identify small molecule agonists of the estrogen receptor alpha (ER-alpha) signaling pathway using the BG1 cell line (AID 743079); conditions: BG1Luc4E2 cells, ERE-luciferase agonist, 22 h; activation: at 70.3 µM (top of the series); note: nearly all actives have a fitted effect of over 20% in size; note: potency is the fitted concentration of half-maximal effect
[8] = qHTS assay to identify small molecule antagonists of the estrogen receptor alpha (ER-alpha) signaling pathway using the BG1 cell line (AID 743080; calls by dose curve;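 note: BG1 cells stimulated with 17beta-estradiol alongside compound; nearly all actives have a fitted effect of over 25% in size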; note: potency is the fitted concentration of half-maximal effect)
In short: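 Luciferase inhibition measured with ONE-Glo after 30 min at RT in BG1Luc4E2 cells given test compounds and 17beta-estradiol for 21.5 h at 37 C; CellTiter-Fluor viability read in the same wells beforehand.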

[9] = biological target: Estrogen receptor (Homo sapiens) (UniProt P03372); assay: qHTS assay to identify small molecule antagonists of the estrogen receptor alpha (ER-alpha) signaling pathway (AID 743069; active = well fitted curve in the direction sought with a large enough effect in the signal ratio in the repeat runs, not every such curve was filed as active; inconclusive = weak or mixed curves, or effect the other way; inactive = no such curve, though single readings can be large or run the other way; the % refers to the signal ratio; note: potency is the fitted concentration of half-maximal effect)
In short: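 Fluorescence intensity from a beta-lactamase FRET substrate served as the read-out. Cells: HEK293 with stably integrated ER-alpha-UAS-bla reporter. Agonist 17beta-estradiol was co-added with compounds; incubation 18 hr at 37C, substrate 2 hr at room temperature.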

Measured: Potency

CC1CC(OC(=O)C(O)c2ccccc2)CC(C)(C)N1C (stereo unspecified)
inactive: [1] | [2] | [3] | [4] | [5] | Aromatase (Homo sapiens)

CC(C)C=O
inactive: [1] | [2] | [3] | [4] | [5] | Aromatase (Homo sapiens)

CCOC(=O)C1=C(C)NC(C)=C(C(=O)OC)C1c1cccc(Cl)c1Cl (stereo unspecified)
active: [1] 18.8 µM | [2] 18.8 µM | [6] 10.7 µM [activator]
not listed: [9]
inactive: all other assays above

CC(=O)Nc1ccc(C)cc1C
inactive: [1] | [2] | [3] | [4] | [5] | Aromatase (Homo sapiens)

CC(C)c1nc(CN(C)C(=O)N[C@H](C(=O)N[C@@H](Cc2ccccc2)C[C@H](O)[C@H](Cc2ccccc2)NC(=O)OCc2cncs2)C(C)C)cs1
active: [1] 15 µM | [2] 10.6 µM
not listed: [5] | [9]
inactive: all other assays above

NC1[C@H]2CN(c3nc4c(cc3F)c(=O)c(C(=O)O)cn4-c3ccc(F)cc3F)C[C@@H]12 (stereo partly specified)
active: [1] 26.6 µM | [2] 9.44 µM | [8] 13.3 µM | Aromatase (Homo sapiens) 0.473 µM
inactive: [3] | [4] | [5]

CC(=O)c1ccc([N+](=O)[O-])cc1
inactive: [1] | [2] | [3] | [4] | [5] | Aromatase (Homo sapiens)

CCCCCCCCN
inactive: [1] | [2] | [3] | [4] | [5] | Aromatase (Homo sapiens)

CC1(C)[C@H](C(=O)O)N2C(=O)C[C@H]2S1(=O)=O
not listed: [9]
inactive: all other assays above

CC1=C(CC=O)C(C)(C)CCC1
inactive: [1] | [2] | [3] | [4] | [5] | Aromatase (Homo sapiens)

CC(C)(c1ccccc1)c1ccccc1
inactive: [1] | [2] | [3] | [4] | [5] | Aromatase (Homo sapiens)

CC(=O)Oc1ccc([N+](=O)[O-])cc1CCl
active: [1] 30.6 µM | [5] 61.1 µM
not listed: [8] | [9]
inactive: all other assays above

CCC(OCCCOC)OC(C)=O (stereo unspecified)
inactive: [1] | [2] | [3] | [4] | [5] | Aromatase (Homo sapiens)

Cc1cccc(N(C)C(=S)Oc2ccc3c(c2)CCC3)c1
not listed: [5] | [8] | [9]
inactive: all other assays above

C=C(C)C(=O)OCCOCCOC(=O)C(=C)C
not listed: [9]
inactive: all other assays above

CC(C)(O)c1ccc(CNC(=O)c2cccnc2Oc2ccc3nonc3c2)cc1
not listed: [7] | [9]
inactive: all other assays above

CCCCCC[C@@H](O)C/C=C\CCCCCCCC(=O)OCC(O)CO (stereo partly specified)
not listed: [9]
inactive: all other assays above

NNC(=O)CP(=O)(c1ccccc1)c1ccccc1
inactive: [1] | [2] | [3] | [4] | [5]

N#[N+]c1ccc2c(S(=O)(=O)[O-])cccc2c1O
not listed: [7] | [9]
inactive: all other assays above

O=C1c2ccccc2C(=O)C1c1nc2ccccc2c(Br)c1O
not listed: [8] | [9]
inactive: all other assays above

CCOC(=O)c1ccc(C#Cc2ccc3c(c2)C(C)(C)CCS3)nc1
inactive: [1] | [2] | [3] | [4] | [5]

CO/N=C(/C(=O)N[C@@H]1C(=O)N2C(C(=O)O)=C(COC(N)=O)CS[C@H]12)c1ccco1
inactive: [1] | [2] | [3] | [4] | [5] | Aromatase (Homo sapiens)

CC1(C)O[C@@H]2C[C@H]3[C@@H]4C[C@H](F)C5=CC(=O)C=C[C@]5(C)[C@H]4[C@@H](O)C[C@]3(C)[C@]2(C(=O)CO)O1
not listed: [6] | [8] | [9]
inactive: all other assays above

O=C(OCC(O)CO)c1ccccc1Nc1ccnc2cc(Cl)ccc12 (stereo unspecified)
not listed: [9]
inactive: all other assays above

CCCCCCCCCCC(=O)O
not listed: [9]
inactive: all other assays above

O=C(Nc1cccc2c(=O)cc(-c3nn[nH]n3)oc12)c1ccc(OCCCCc2ccccc2)cc1
inactive: [1] | [2] | [3] | [4] | [5] | Aromatase (Homo sapiens)

CC(CCC(=O)O)C(=O)O (stereo unspecified)
inactive: [1] | [2] | [3] | [4] | [5] | Aromatase (Homo sapiens)

CC(C)=CCC1C(=O)N(c2ccccc2)N(c2ccccc2)C1=O
active: [2] 21.1 µM
not listed: [7] | [8] | [9]
inactive: all other assays above

O=C(/C=C/c1ccccc1)OCCc1ccccc1
active: [7] 4.86 µM
not listed: [8] | [9]
inactive: all other assays above

c1csc(SSc2cccs2)c1
inactive: [1] | [2] | [3] | [4] | [5] | Aromatase (Homo sapiens)

O=c1cc(-c2ccccc2)oc2cc(O)cc(O)c12
active: [1] 54.5 µM | [2] 54.5 µM
inactive: [3] | [4] | [5]

CCOC(=O)OC(C)OC(=O)[C@@H]1N2C(=O)[C@@H](NC(=O)[C@H](N)c3ccccc3)[C@H]2SC1(C)C (stereo partly specified)
inactive: [1] | [2] | [3] | [4] | [5] | Aromatase (Homo sapiens)

CCCCCCCCCCCCCCN(CCO)CCO
inactive: [3] | [5]
active: [1] 19.3 µM | [2] 17.2 µM | [4] 54.9 µM | Aromatase (Homo sapiens) 27.3 µM

CCCCN1CCCC1C(=O)Nc1c(C)cc(C)cc1C (stereo unspecified)
not listed: [9]
inactive: all other assays above

CC1(C)[C@@H](OC(=O)CCC(=O)O)CC[C@]2(C)[C@H]3C(=O)C=C4[C@@H]5C[C@@](C)(C(=O)O)CC[C@]5(C)CC[C@@]4(C)[C@]3(C)CC[C@@H]12
inactive: [1] | [2] | [3] | [4] | [5] | Aromatase (Homo sapiens)

CN(C)CCC=C1c2ccccc2C=Cc2ccccc21
active: [1] 15 µM | [2] 26.6 µM
not listed: [3] | [9]
inactive: all other assays above

CC(=O)NC1(c2cccc(F)c2)CCN(CC[C@@]2(c3ccc(Cl)c(Cl)c3)CN(c3ccccc3)C(=O)CO2)CC1
active: [1] 7.72 µM | [2] 10.9 µM | [4] 39 µM | [8] 54.6 µM
inactive: [6]

OCCN1CCN(CCCN2c3ccccc3Sc3ccc(Cl)cc32)CC1
active: [1] 3.59 µM | [2] 5.07 µM
not listed: [3]
inactive: all other assays above

Clc1cc(Cl)nc(Cl)n1
inactive: [1] | [2] | [3] | [4] | [5] | Aromatase (Homo sapiens)

O=[N+]([O-])c1ccc(O/N=C/c2cc(Br)c(O)c(Br)c2)c([N+](=O)[O-])c1
inactive: [3] | Aromatase (Homo sapiens)
active: [1] 10.8 µM | [2] 9.64 µM

c1ccc2c(c1)CCc1ccccc1N2
inactive: [1] | [2] | [3] | [5] | Aromatase (Homo sapiens)

O=[N+]([O-])c1cc(C2CCCCC2)c(O)c([N+](=O)[O-])c1
active: [1] 9.66 µM | [2] 3.85 µM | [9] 6.15 µM [inconclusive] | [5] 6.09 µM | Aromatase (Homo sapiens) 17.2 µM
inactive: [6]

C=Cc1ccc(S(=O)(=O)O)cc1
23.7 µM (active) and inactive: [7]
inactive and 9.69 µM (active): [1]
not listed: [2]
inactive: all other assays above
